KB-V1 MDR tox: KB-V1 MDR subline cytotoxicity | KB-V1 MDR cells viability, CellTiter-Glo, 72 h | 3.4% of 400,000 active | Potency, µM (top dose mostly 46.1 µM), usual class: cytotoxic; note: nearly all actives have a fitted effect of over 60% in size
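Readout: CellTiter-Glo luminescence, 10 min after addition. Cells: KB-V1 MDR subline, 72 h at 37 degrees C with compound. Analysis: corrected, normalized data fitted to concentration-effect curves.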
SW480 rerep: induces DNA re-replication in SW480 colon adenocarcinoma cells | Potency, µM (series often up to 46.1 µM), usual class: activators | SW480 DNA re-replication, Hoechst DNA content imaging, 48 h | 1.8% of 340,000 active | AID 624297; note: nearly all actives have a fitted effect of over 55% in size
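250 cells/well; 23 nL cpd via pin tool; 48 hr, 37 C, 5% CO2; Hoechst 40 min; imager read of total nuclear intensity, ex 405/em 500-530 nm.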
HT1080 IDH1KD tx: HT-1080 IDH1 knockdown cell toxicity (counter line). AID 686971. Potency, µM (highest dose often 46.1 µM), most hits filed as cytotoxic. 2% of 360,000 active. HT-1080 IDH1 knockdown viability, ATP luminescence, 48 h
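CellTiter-Glo luminescence after 48 h compound exposure at 37 degrees C of IDH1-knockdown HT-1080 cells in 5% FBS RPMI. %Activity scaled between DMSO wells and cell-free media wells, with curves fitted and assigned curve classes.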
MCF10A rereplic: induces DNA re-replication in MCF 10a normal breast cells | 2.9% of 350,000 active | Potency, µM (series often up to 46.1 µM), actives largely listed as activators | MCF 10A DNA re-replication, Hoechst nuclear intensity, 48 h | AID 624296; note: nearly all actives have a fitted effect of over 50% in size
KB-3-1 tox: kills parental KB-3-1 adenocarcinoma cells; KB-3-1 viability, CellTiter-Glo ATP luminescence, 72 h; Potency, µM (titrated, usually from 46.1 µM), hits mostly cytotoxic; AID 1347075; 1.4% of 400,000 active; note: nearly all actives have a fitted effect of over 60% in size
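KB-3-1 cells, DMEM (no phenol red) + 10% FBS; compound by pin transfer, 72 h, 37 °C. Readout: CellTiter-Glo luminescence after 10 min. Data normalized, curve-fitted.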
HT1080NT lethal: kills 2HG-producing HT-1080-NT fibrosarcoma cells; 1.6% of 360,000 active; AID 686970; HT-1080-NT fibrosarcoma viability, CellTiter-Glo ATP luminescence, 48 h; Potency, µM (doses to about 46.1 µM), actives largely listed as cytotoxic;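 note: NT is the 2HG producing partner of a matched IDH1 knockdown line; nearly all actives have a fitted effect of over 55% in size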
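Luminescent CellTiter-Glo readout after 48 hours of compound exposure at 37 degrees C defined viability of HT-1080-NT cells. Activity was normalized to DMSO wells and cell-free media wells; concentration-response curves were fitted and assigned curve classes.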
Numbers stand for hits; - = inactive; ? = inconclusive; . = no result shown; ! = not active in a repeat; [ ] = another dose, or the depositor's remark. In the library only some 8% were active in any assay of this set; here they are far more common. Calls come from the whole dose curve; as a rule, active = well fitted curve in the direction sought with a large enough effect; inconclusive = small, poorly fitted or top-dose-only effect, or another doubt; inactive = no such curve, though single readings can be large; an effect the other way counts as inactive or inconclusive.

SMILES | KB-V1 MDR tox | SW480 rerep | HT1080 IDH1KD tx | MCF10A rereplic | KB-3-1 tox | HT1080NT lethal
CNc1nc(SCc2ccc(C)cc2)nc2c1CCCC2 | - | - | ? | 15µM | - | ?
C/C(N)=C(/C#N)C(=O)CSc1nc2ccccc2c(=O)n1Cc1ccc(C)cc1 | ? | ? | 16.4µM | ? | ? | ?
O=C1/C(=C/C=C/c2ccco2)SC(=S)N1c1ccc(O)cc1 | - | - | - | - | - | -
COc1cc(/C=C/[N+](=O)[O-])ccc1OC(=O)/C=C/c1ccc(F)cc1 | - | - | - | - | ? | -
CCOC(=O)c1c(C)[nH]c(C)c1S(=O)(=O)N1CCC(C(=O)NCc2ccccc2Cl)CC1 | - | . | . | . | - | .
O=S(=O)(Nc1ccccc1)c1ccc(-c2cnc(C3CC3)o2)cc1 | ? | - | ? | ? | ? | ?
Oc1c(Cl)cc(Cl)cc1/C=N/c1nccs1 | - | - | - | 15µM | - | -
Cc1cccc2c1-c1sc(C(=O)NCCCN3CCCC(C)C3)cc1CO2 (configuration not stated) | - | 18µM | 21µM | 23µM | - | 21µM
CCc1cccc(NC(=O)C(CC(C)C)NS(=O)(=O)c2ccc3c(c2)oc(=O)n3C)c1 (configuration not stated) | - | . | . | . | - | .
COCCCNC(=O)CN1C(=O)/C(=C/c2ccccc2C)Sc2ccccc21 | ? | - | - | - | - | -
O=C(Nc1ccc2c(c1)OCO2)c1cc(C2CC2)on1 | - | - | 8.2µM | ? | ? | ?
O=C(CCc1ccccc1)NCc1ccc2c(c1)CCN2C(=O)c1ccc(Cl)cc1 | - | . | . | . | - | .
CC(C)(C)C1CCC2(CC1)NC(=S)N(c1ccccc1)N2 (configuration not stated) | - | - | 5.8µM | ? | ? | ?
CC(=O)c1c(C)[nH]c(-c2ccccc2)c1C | - | - | - | - | - | -
COc1ccc(Nc2nc(C)nc3sc4c(c23)CCC4)cc1O | 5.8µM | ? | - | ? | ? | ?
COc1ccc(N2CCN(C(=O)c3cc4c(=O)oc5ccc(C)cc5c4s3)CC2)cc1 | - | . | . | . | - | .
CC(Sc1nccn1C)C(=O)Nc1ccccc1C#N (configuration not stated) | - | . | . | . | - | .
COc1cccc(/C=N/NC(=O)CCn2c3ccccc3c3ccccc32)c1 | - | - | - | - | - | -
Cc1c(/C=C/C(=O)c2ccccc2)cnn1C | - | -[9.22 µM] | - | - | - | -
CCOC(=O)c1ccccc1NS(=O)(=O)c1ccc(C)cc1 | ? | ? | ? | ? | 25.9µM | -
NC(=O)COc1ccccc1/C=C1/SC(=O)N(CC(=O)N2CCc3ccccc3C2)C1=O | 15µM | - | - | - | - | -
COc1cc(/C=C(/C(=O)c2cccs2)c2nc3ccccc3[nH]2)ccc1O | 16.4µM | 7.31µM | 5.01µM | 4.11µM | ? | 7.94µM
CCOc1ccccc1N1CCN(Cc2ccc(OC)c(OC)c2)CC1 | 16.4µM | - | - | - | - | -
CC1=CC(C)[C@H](/C=N/n2c(=O)[nH]c3c([nH]c4ccc(C)cc43)c2=O)C(C)C1 (some centres not stated) | - | ? | - | 9.2µM | ? | -
COc1ccc(/C=C/C(=O)c2c(C)cc(C)[nH]c2=O)c2ccccc12 | - | ? | 11.6µM | 18.4µM | ? | ?
SMILES | KB-V1 MDR tox | SW480 rerep | HT1080 IDH1KD tx | MCF10A rereplic | KB-3-1 tox | HT1080NT lethal
CCOC(=O)c1ccccc1NC(=O)COC(=O)c1ccc(C)c(S(=O)(=O)N2CCOCC2)c1 | - | - | - | - | - | -
CCN(CC)c1ccc(/C=N/NC(=O)c2cnccn2)cc1 | - | ? | 3.7µM | 2.3µM | ? | 5.2µM
Cc1cc(C(=O)C(C)Sc2cccc[n+]2[O-])c(C)n1-c1ccc(Cl)cc1 (configuration not stated) | 21µM | - | 23µM | - | ? | ?
CCCCc1c(-c2ccc(OC)cc2)ncn1CCc1ccccc1OC | 15µM | . | 16µM | . | ? | 16µM
COC(=O)c1cccc(NC(=O)C23CC4CC(C2)CC(n2cncn2)(C4)C3)c1 | 20.6µM | - | - | - | - | -
COc1cccc(NC(=S)N2CCC(c3ccc(C)cc3)C2)c1 (configuration not stated) | - | - | - | ? | ? | -
CC(C)[C@H](NS(=O)(=O)c1cccc(Cl)c1)C(=O)OCC(=O)N1CCN(c2ccccc2)CC1 | 7.31µM | - | - | - | - | -
Cc1ccc(C(=O)CSc2nc(-c3ccccc3)ccc2C#N)cc1 | - | ? | - | 3.66µM | - | -
O=C(NCCc1ccccc1)C(c1cccs1)N(C(=O)c1csnn1)C1CC1 (configuration not stated) | - | - | - | - | - | -
CN(C(=O)COC(=O)C1CCN(S(=O)(=O)c2c(Cl)cccc2Cl)CC1)C1CCCCC1 | - | 3.7µM | - | ? | - | -
O=C(Cn1c(-c2cccs2)cc2cc(Cl)ccc21)N1CCN(c2ccccc2)CC1 | - | . | . | . | - | .
COc1cc(C(=O)N2CCNC(=O)C2CC(=O)Nc2ccc(C)c(C)c2)cc(OC)c1OC (configuration not stated) | ? | . | . | . | - | .
COc1ccc(N(C(C)C(=O)N2CCC(Cc3ccccc3)CC2)S(C)(=O)=O)cc1 (configuration not stated) | 3.7µM | - | - | - | ? | -
CCCCn1c(N)c(N(Cc2ccccc2OC)C(=O)COc2ccccc2OC)c(=O)[nH]c1=O | - | - | - | - | - | -
CSc1nc2c([nH]1)c(=S)n(C)c(=O)n2C | - | - | - | - | - | -
Cc1cc(NCc2ccccn2)n2ncc(-c3ccccc3)c2n1 | ? | 0.82µM | ? | - | - | -
COc1cc(-c2n[nH]c(=S)n2-c2cccc(C(F)(F)F)c2)cc(OC)c1OC | 23.1µM | - | - | - | - | -
Clc1ccc(Cn2cc(/C=N/n3cnnc3)c3ccccc32)c(Cl)c1 | - | ? | ? | ? | ? | ?
O=C(NC(c1ccc(F)cc1)c1ccc2ccccc2n1)C1CCN(CCOc2ccc(Cl)cc2Cl)CC1 (configuration not stated) | ? | . | 12µM | . | ? | ?
CC(C)C(=O)Nc1cccc(NC(=S)NC(=O)c2ccc(Cl)cc2)c1 | 2.9µM | - | ? | ? | ? | ?
CCOCCCNC(=O)CSCc1nc(-c2ccc(SC)cc2)oc1C | - | - | - | - | - | -
CCN(c1ccccc1)S(=O)(=O)c1ccc(NC(=O)c2cc(=O)c3c(C)cc(C)cc3o2)cc1 | - | . | . | . | - | .

Bioassay records: PubChem BioAssay, National Center for Advancing Translational Sciences (NCATS)
